Sampled rows, rich in hits. Any-hit rate of the full collection: about 4%.
Arbovirus inh: antivirals against arbovirus infection; arbovirus infection cell-based antiviral screen; inhibition, % at 10 µM; 0.37% of 200,000 active; AID 1251; in the data active = inhibition above about 30%
Measles CPE: protection of cells from measles virus; Measles virus-infected cells, CPE protection, absorbance; protection (pct of control), % at 4 µM; 1.5% of 140,000 active; in the data active = protection mostly above about 24%, no sharp cut-off; inactive = mostly below about 26%
HSV augment: HSV replication enhancement; HSV replication augmentation in cells, fold increase; maximum fold increase; 0.005% of 220,000 active; AID 1956; in the data active = maximum fold increase above about 1.5; inconclusive = no clear call, values can overlap the other calls; tested in PC3 cells
ROMK mod: human ROMK K+ channel modulation, primary screen | P48048 | Tet-inducible ROMK, thallium flux fluorescence; actives lie on both sides | B-score at 10 µM | 2% of 130,000 active;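 active = signal ratio slope over the read window, or its plate-corrected B-score, at least 3 SD from the plate mean, either direction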;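 note: B-score of the F/F0 ratio slope over 7 to 12 s after thallium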
Target sequence (P48048 whole entry, looked up): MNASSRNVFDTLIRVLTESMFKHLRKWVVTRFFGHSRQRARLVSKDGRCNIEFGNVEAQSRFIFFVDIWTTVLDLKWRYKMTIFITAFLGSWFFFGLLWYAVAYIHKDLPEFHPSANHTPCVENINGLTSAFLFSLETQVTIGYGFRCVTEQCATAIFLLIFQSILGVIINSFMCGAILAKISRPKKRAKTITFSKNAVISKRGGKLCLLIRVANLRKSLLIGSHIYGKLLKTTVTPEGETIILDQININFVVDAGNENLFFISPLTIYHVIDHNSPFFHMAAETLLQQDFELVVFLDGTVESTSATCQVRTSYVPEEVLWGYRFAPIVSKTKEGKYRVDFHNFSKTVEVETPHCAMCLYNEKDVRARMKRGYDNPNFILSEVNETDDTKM
KCC2 mod: modulators of human KCC2 chloride dependent transport | Q9H2X9 | KCC2 cells, thallium flux FluoZin-2 fluorescence | B-score of Tl+ flux slope (higher = more flux/activation; lower = inhibition) at 10 µM | 2.2% of 190,000 active;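 active = thallium flux slope and its plate-corrected score both differing from the plate sample mean at a set confidence after two filtering rounds, in either direction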;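 note: slope of fluorescence scaled to starting intensity during 10 to 20 s after thallium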
* marks the source's active call; other numbers are inactive results; i = inactive; ? = inconclusive; . = not tested or not shown.

SMILES | Arbovirus inh | Measles CPE | HSV augment | ROMK mod | KCC2 mod
O=C(Cn1cnc2c(nnn2Cc2ccccc2F)c1=O)N1CCN(c2ccccc2)CC1 | -26 | 16 | i | -0.54 | .
Cc1ccc(SC(C)C(=O)Nc2cccc(N(C)S(C)(=O)=O)c2)cc1 (centres undefined) | 5 | 33* | i | -0.14 | .
COc1ccc(C2CC(=O)c3cnn(-c4nc(C)cc(C)n4)c3C2)cc1 (centres undefined) | -15 | . | i | -0.014 | 0.83
COc1ccc(CCNC(=O)CSc2nnc3ccc(-c4cccnc4)nn23)cc1 | -2 | . | i | -0.71 | 1.9
O=C(Nc1scc(-c2cccs2)c1C(=O)O)c1cccs1 | 50* | 11 | i | -0.82 | .
COc1ccc(-c2nc(C3CCCCC3)no2)cc1OC | 35* | 7 | i | . | 0.016
COc1cc(/C=C/c2nc3ccc([N+](=O)[O-])cc3s2)ccc1OCC(=O)O | . | . | i | . | -0.035
CC(CCc1ccccc1)NC(=O)c1cc2sccc2n1C (centres undefined) | 42* | 28 | i | . | -0.81
CC(C)NC(=O)CC1C(=O)NCCN1CC(c1ccccc1)c1ccccc1 (centres undefined) | 5 | . | i | 0.77 | 0.4
O=C(Cn1c(-c2ccccc2)noc1=O)Nc1ccc(S(=O)(=O)N2CCOCC2)cc1 | -1 | 5 | i | . | -0.62
O=C(NNC(=S)Nc1ccc(Cl)c(Cl)c1)c1cccc([N+](=O)[O-])c1 | . | . | i | 3* | -5.4*
O=C(Nc1ccccc1)OCCNC(=O)c1cccc(Cl)c1 | 0 | 29* | i | . | -1.3
C=CCn1c(SCN2C(=O)c3ccccc3C2=O)nc2ccc(Cl)cc2c1=O | 6 | 27 | i | -1 | 42*
Cc1cc(/C=N/NC(=O)c2ccccc2F)c(C)n1-c1ccccc1 | -9 | . | i | 4.2* | -1.6
Cc1ccc(C(C(=O)Nc2ccc(C(C)C)cc2)N(C)C(=O)c2ccc(=O)[nH]c2)cc1 (centres undefined) | 9 | . | i | 0.06 | -0.098
COC(=O)c1ccc2c(c1)S(=O)(=O)NC(=NCc1ccco1)S2 | 5 | 85* | i | . | 0.17
COCCOC(=O)C1=C(C)N(Cc2ccccc2)C(=O)NC1c1ccc(OC)cc1 (centres undefined) | 12 | 52* | i | -1 | -0.18
Cn1c(N)c(C(=O)COC(=O)CC2CC3CCC2C3)c(=O)n(C)c1=O (centres undefined) | 0 | . | i | -0.0095 | 0.2
CC(C)CN(Cc1cc(=O)oc2cc(-c3ccccc3)c(O)cc12)CC(C)C | . | . | i | . | 0.52
COc1ccc(C2/C=C\CN(C(=O)NC(C)C)CC(=O)N2Cc2ccc(F)cc2)cc1 (centres undefined) | . | . | i | . | 0.066
O=[N+]([O-])c1ccc(C2=NCCO2)cc1 | . | . | i | . | -0.014
CCOC(=O)c1c(NC(=O)CSc2nnc(C)c(=O)[nH]2)sc(C)c1C | 4 | . | i | 0.14 | -2.2
Nn1cc(-c2ccccc2)nc1SCC(=O)N1CCN(S(=O)(=O)c2ccc(Cl)cc2)CC1 | -6 | 23* | i | . | -2.3
CN(Cc1cccs1)C(=O)Cn1cnc2ccccc2c1=O | 1 | . | i | -0.68 | -0.078
CCC(CC)c1nnc(NC(=O)Cc2ccccc2[N+](=O)[O-])s1 | -2 | . | i | -0.24 | -2.1
SMILES | Arbovirus inh | Measles CPE | HSV augment | ROMK mod | KCC2 mod
Cc1cc(NC(=O)c2cccc(Oc3ccccc3)c2)n[nH]1 | -13 | . | i | 0.16 | -0.86
O=C(CSc1nnc(C2CC2)n1-c1ccccc1)Nc1ccc(N2CCOCC2)cc1 | 7 | 39* | i | . | .
CC(=O)Nc1ccccc1C(=O)C(=O)Nc1ccc(C(=O)NCC2CCCO2)cc1 (centres undefined) | -9 | . | i | 2.5 | 1.1
N#CCC(=O)Nc1ccc(C(=O)OCC(=O)Nc2cccc(C(F)(F)F)c2)cc1 | -3 | . | i | 0.038 | -0.36
COc1ccc(-c2nc(N3CCOCC3)nc3n[nH]c(N)c23)cc1 | 3 | 28* | i | -0.065 | 0.28
C[C@H](NS(=O)(=O)c1ccccc1)C(=O)OCC(=O)NC(=O)Nc1ccc2c(c1)OCCO2 | -10 | 6 | i | . | 0.93
COc1cccc(/C=N/NC(=S)NC2CC3CC2C2C=CCC32)c1O (centres undefined) | . | . | i | 0.28 | 0.62
CCOc1ccc(-c2nc3scc(-c4cccs4)c3c(=O)[nH]2)cc1 | -3 | . | i | -0.28 | 0.29
OC(CNC1CCCCC1)CNC1CCCCC1 | 39* | . | i | 0.015 | 0.35
CCCCCc1ccc(C(=O)CCCC)c(=S)[nH]1 | -2 | . | i | 3.8* | 119*
O=C(NCc1cccnc1)c1ccc(CS(=O)(=O)c2ccc(Cl)cc2)o1 | 7 | 31 | i | . | -5.3*
Cc1ccc(NC(=S)NC(=O)c2sc3ccccc3c2Cl)c(C(=O)O)c1 | 14 | . | i | 4.5* | 60*
COc1ccc(CN(C)CC(=O)Nc2cccc(S(N)(=O)=O)c2)c(OC)c1OC | 0 | . | i | 1.1 | 0.29
CC(C)(C)c1ccc(C(CC(=O)O)NC(=O)c2ccccc2F)cc1 (centres undefined) | 7 | . | i | 1.1 | 0.23
CC(C(=O)N1CCN(C)CC1)N1C(=O)c2ccccc2C1=O (centres undefined) | -1 | 4 | i | . | 0.024
Cc1oc(-c2cccs2)nc1CN1CCC(c2ccccc2)CC1 | 26 | . | i | -0.94 | 0.68
CCCC(=O)OCCn1c(Br)nc2c1c(=O)[nH]c(=O)n2C | -2 | 35* | i | . | 0.41
CC(C)Cn1cc(C(=O)N2CCOCC2)c2c3ccccc3n(C)c2c1=O | 3 | 40* | i | . | 0.36
CCCC(=O)NC(=S)c1c(C)n(C)n(-c2ccccc2)c1=O | 1 | . | i | -1 | -0.18
O=C(NNC(=O)c1cc(-c2ccccc2)n(-c2ccccc2)n1)c1cccc([N+](=O)[O-])c1 | -8 | 8 | i | . | 15*
COc1cccc(-c2nc3n(n2)C(c2ccc4c(c2)OCO4)C(C(N)=O)=C(C)N3)c1 (centres undefined) | 4 | 35* | i | 1.4 | .
O=C(NC(=S)Nc1ccccc1N1CCOCC1)c1cccs1 | 4 | 6 | i | 0.24 | 39*
Cc1cccc(Nc2nnc(SC/C(O)=C(\C#N)c3nc4ccccc4[nH]3)s2)c1C | 29 | 23 | i | 0.41 | -3.2
O=C(c1cc(-c2ccco2)on1)N1CCc2ccccc2C1 | 3 | 69* | i | . | -1.2
CC(=O)Nc1ccc(Nc2cc(C)nc3c(-c4ccccc4)c(C)nn23)cc1 | -2 | 93* | i | -0.17 | -2.1
SMILES | Arbovirus inh | Measles CPE | HSV augment | ROMK mod | KCC2 mod
NS(=O)(=O)c1ccc(NC(=O)COC(=O)c2ccc([N+](=O)[O-])s2)cc1 | . | . | i | . | 0.89
O=C1NCCN1Cc1ccccc1F | 12 | 40* | i | 0.47 | 0.0087
CCOC(=O)c1c(NS(=O)(=O)c2ccc(Br)cc2)sc2c1CCC2 | -4 | 9 | i | 3.1* | 118*
CCOC(=O)c1cccc(Nc2nc(-c3cccnc3)nc3ccccc23)c1 | -6 | 29* | . | 0.0026 | -0.34
CCc1nc(NC(=O)NS(=O)(=O)c2ccccc2C(=O)OC)nc(OC)n1 | 1 | . | i | 1.4 | 1.2
CCN1CCN(C(c2ccc(F)cc2)c2nnnn2Cc2ccc3c(c2)OCO3)CC1 (centres undefined) | -4 | . | i | 0.26 | -0.023
CN(C)/C=C(/C(=O)c1ccc(Cl)cc1Cl)S(=O)(=O)c1ccc(Cl)cc1 | 0 | 16 | i | . | .
O=C(CN1CC[n+]2c(-c3cccs3)csc21)c1ccc(-c2ccccc2)cc1 | -17 | . | i | -5.6* | 3.2*
OCc1cn(-c2ccccc2)nc1-c1ccc2c(c1)OCCO2 | -8 | 4 | i | -0.23 | .
C/C(=N\NC(=O)CCC(=O)Nc1ccc(C)c(C)c1)c1cccs1 | 6 | . | i | -0.046 | 0.69
Cc1sc(NC(=O)Cc2ccc3c(c2)OCO3)nc1-c1ccc2c(c1)CCN2C(=O)c1cccc(F)c1 | -9 | 53* | i | -0.85 | -0.22
